The text below walks through data of PubChem BioAssay.

Several values for one entry are separate records, joined by “and”; a condition that tells them apart may be missing. Identical values can stand only once.

A short description of the test: sensitizers of A549 cells to miR-34 induction, primary screen, imaging, A549 dox-inducible miR-34, nuclei and caspase counts (AID 1347080). Also: test concentration not given here. Conditions: A549 miR-34 inducible, Hoechst nuclei count, 48 h; measured here: total cells with miR-34 induction; stronger effect = lower value.
As to `c1ccc2c(c1)CCCc1cc(NCCN3CCOCC3)nnc1-2`, the cell count was 7290. In the case of `COC(=O)C1=CO[C@@H](C)[C@H]2CN3CCc4c([nH]c5ccccc45)[C@@H]3C[C@H]12`, the cell count was 5880.

For `CCCCC[C@H](O)/C=C/[C@@H]1[C@@H](CC(=O)CCCCC(=O)O)[C@@H](O)C[C@H]1O`, the cell count was 5930 and 6160. The value for `CCCCCCCCCCCCCCCC(=O)OCC(COP(=O)(O)O)OC(=O)CCCCCCCCCCCCCCC` (stereo unspecified) was 5850. Turning to `Cc1n[nH]c(=O)[nH]c1=O`, the cell count stood at 8710. The same measure for `CCCCCCCCCCCCCCC[C@@H](O)[C@@H](N)CO`: 5120; for `CCCCC/C=C\C[C@@H](O)/C=C/C=C/C=C\[C@@H](O)CCCC(=O)O`: 6200; for `CCCCCCCCCCCCCCC[C@@H](O)[C@H](CO)NC(C)=O`: 5490. The value for `CCCCCC(=O)/C=C/[C@H]1[C@H](O)CC(=O)[C@@H]1C/C=C\CCCC(=O)O` was 6130; that for `CCCCCCCCCCCCC(O)C(=O)O` (stereo unspecified) was 6110 and 6000.

Take `CCCCC[C@H](O)/C=C/[C@H]1OC(O)C[C@H](O)[C@@H]1C/C=C\CCCC(=O)O` (stereo partly specified): the cell count came to 5370.

`O[C@@H]1[C@@H](O)C=C2CCN3Cc4cc5c(cc4[C@H]1C23)OCO5` (stereo partly specified): the cell count stood at 2250. The value for `COC(=O)[C@H]1[C@H]2C[C@@H]3c4[nH]c5cc(OC)ccc5c4CCN3C[C@H]2C[C@@H](OC(=O)/C=C/c2cc(OC)c(OC)c(OC)c2)[C@@H]1OC` was 7260. The value for `CCCCCCCC/C=C\CCCCCCCC(=O)OCC(CO)OC(=O)CCCCCCC/C=C\CCCCCCCC` (stereo unspecified) was 5020; that for `CCCCCCCCCCCCCCCC(=O)NCCc1ccc(O)c(O)c1` was 5560; that for `CCCCC[C@H](O)/C=C/[C@@H]1[C@@H](C/C=C\CCCC(=O)O)[C@@H](O)C[C@@H]1O` was 5840 and 5720.
